The text below walks through data of PubChem BioAssay (NCI).

The panel holds about 83,000 compounds, 20% with a hit somewhere; the sample as a whole holds those more often.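 Values shown are percent growth following 48 h exposure of cells in 96-well plates to a single concentration of compound; below 10 was considered active.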 Unmarked numbers belong to inactive results. Active and inactive are the calls of the source.

What all share (experiment): NCI-60 one-dose screen, 48 h (100 = growth as untreated, 0 = no growth, -100 = all killed)
Common to all, as to conditions: 10 µM unless noted

Assay [1] deals with SK-MEL-2 melanoma.
The subject of assay [2] is EKVX NSCLC.
Assay [3] relates to SN12C renal.
Assay [4] deals with UO-31 renal.
Assay [5] has as its system TK-10 renal.
The subject of assay [6] is ACHN renal.
Assay [7] relates to CAKI-1 renal.
Assay [8] deals with A498 renal.
Assay [9] concerns CCRF-CEM leukemia.
Assay [10] deals with MOLT-4 leukemia.
Assay [11] has as its system RPMI-8226 leukemia.
Assay [12] has as its system OVCAR-8 ovarian.
The test system of assay [13] is OVCAR-5 ovarian.
In assay [14] the test system is OVCAR-4 ovarian.
For assay [15], the system named is SK-OV-3 ovarian.
In assay [16] the test system is IGROV1 ovarian.
The test system of assay [17] is OVCAR-3 ovarian.
The test system of assay [18] is HS 578T breast.
The subject of assay [19] is NCI/ADR-RES ovarian.

For the compound `CCC(=O)Oc1ccc2c(c1)CC[C@@H]1[C@@H]2CC[C@]2(C)C[C@H](OC(=O)CC)C[C@@H]12`, the growth in assay [1] was 75.1%; in assay [2], 62.7%; in assay [3] it was 70.4%; in assay [4], 71.7%; in [5], 105%; in assay [6], 73%. The growth was 64.8% in assay [7]; 7.94% (active) in assay [8]; 74.6% in [9]; 51.1% in assay [10]; 67% in assay [11]; 87.9% in assay [12]. The growth in assay [13] is 98.4%; in assay [14], 79%; in assay [15], 56%; in assay [16], 77.6%; in [17], 68.8%; in [18] it was 59.7%. The growth in assay [19] was 54.2%.
On to `Cc1cc(C(=O)O)c(N)c(C)n1`, for which the growth was 119% in assay [1]; 95.4% in [2]; 106% in assay [3]; 83.4% in [4]; 101% in assay [5]; 109% in assay [6]. The growth in assay [7] is 92.3%; in [8], 101%; in assay [9], 107%; in assay [10] it was 101%; in [11], 103%; in assay [12], 112%. Also, the growth in assay [13] was 111%; in [14], 102%; in assay [15], 129%; in assay [17] it was 110%; in assay [18], 101%; in assay [19], 108%.
As for `Nc1cc2c(cc1N)-c1cc(N)c(N)cc1C2`, the growth in assay [1] was 111%; in assay [2], 89.2%; in assay [3], 94.9%; in assay [4] it was 53.9%; in assay [5], 110%; in [6], 96%. Besides, the growth in [7] was 93.8%; in [8] it was 63.5%; in [9], 88.2%; in assay [10], 92.3%; in [11], 95.9%; in [12] it was 103%. For the same compound, the growth is 109% in assay [13]; 108% in [14]; 99.2% in assay [15]; 97.6% in [16]; 109% in assay [17]; 94.3% in [18]. Moreover, in assay [19], the growth is 111%.
As to `NC(N)=NC(N)=Nc1ccccc1-c1ccccc1`, the growth in [1] is 109%; in assay [2] it was 111%; in [3], 105%; in [4], 99.3%; in assay [5], 108%; in assay [6], 106%. Also, the growth was 89.8% in assay [7]; 113% in assay [8]; 113% in [9]; 98.6% in assay [10]; 112% in assay [11]; 113% in assay [12]. The growth in assay [13] was 110%; in [15] it was 123%; in assay [16], 110%; in assay [17], 117%; in assay [18] it was 109%; in assay [19], 117%.
With `CCOC(=O)c1cc(/C(=N\O)c2cc(OC)c(OC)c(OC)c2)n2cc(C)cc(C)c12`, the growth in [1] is 2.79% (active); in [2], 37.7%; in [3] it was 30.3%; in assay [4] it was 48.7%; in assay [5], 26.7%; in assay [6] it was 10.5%. Further, the growth in assay [7] is 37.1%; in [8], -6.21% (active); in assay [9], 9.43% (active); in [10], 9.33% (active); in assay [11], 17.6%; in [12], 41.8%. The growth in assay [13] was 64.3%; in assay [14], 20.7%; in [15], 37.8%; in [16], 57.5%; in assay [17], -8.99% (active); in [18], 11.4%. The growth in [19] was 22.6%.
Consider `CCOC(=O)c1cc(/C(=N\O)c2cc(OC)c(OC)c(OC)c2)n2c(C)cccc12`, for which the growth in [1] is 21.8%; in assay [2], 36.6%; in [3], 54.3%; in assay [4], 54%; in assay [5] it was 21.2%; in [6] it was 37.3%. In addition, the growth is 36% in assay [7]; -1.4% (active) in assay [8]; 22.5% in assay [9]; 28.5% in assay [10]; 41.5% in assay [11]; 54.3% in [12]. The growth is 73.2% in assay [13]; 38.4% in assay [15]; 52.5% in [16]; 15.7% in assay [17]; 12.4% in [18]; 29.3% in assay [19].
As for `COC(=O)CCCCCN=Cc1c(O)c(O)c(C(C)C)c2cc(C)c(-c3c(C)cc4c(C(C)C)c(O)c(O)c(C=NCCCCCC(=O)OC)c4c3O)c(O)c12`, the growth in [1] was 10.4%; in [2], 21.7%; in assay [3] it was 19.8%; in assay [4], 19.5%; in assay [5], 3.95% (active); in [6], 15.5%. Moreover, the growth in assay [7] is 55.6%; in [8], 35.1%; in assay [9] it was 18.1%; in assay [10] it was 13.6%; in assay [11], 16.6%; in [12], 11.4%. Further, the growth in [13] was 11.3%; in assay [14] it was 15.5%; in assay [15], 24%; in assay [16] it was 25.6%; in assay [17], 15.9%; in assay [18], 19.9%. The growth in assay [19] was 61.8%.
Take `Cc1ccc2c(c1)ncn2-c1ncnc2c1CC(C)c1ccccc1N2C` (configuration not stated): the growth in assay [1] was 32.7%; in assay [2], 40.8%; in assay [3] it was 21.2%; in assay [4], 26.9%; in assay [5], 8.21% (active); in assay [6], 20.2%. The growth in assay [7] was 19.6%; in assay [8] it was -11.7% (active); in assay [9], 13.3%; in [10], 12%; in assay [11], -9.63% (active); in assay [12], 8.64% (active). Further, the growth in assay [13] was 54.8%; in [14], 46.5%; in assay [15], 29.6%; in assay [16] it was 16.3%; in assay [17], 9.32% (active); in assay [18], 20.2%. For the same compound, the growth in [19] is 17.1%.
Consider `Cc1ccc2c(c1)C(C)Cc1c(ncnc1-n1cnc3ccccc31)N2C` (configuration not stated), for which the growth was 38.6% in assay [1]; 40.1% in [2]; 37.5% in assay [3]; 40.1% in assay [4]; 13.8% in [5]; 35.4% in assay [6]. Moreover, the growth is 24.6% in assay [7]; -16% (active) in assay [8]; 10% in assay [9]; 11.7% in assay [10]; 21.8% in [11]; 21.3% in [12]. The growth in assay [13] was 42.8%; in assay [15], 43.5%; in [16], 37.6%; in [17] it was -34.7% (active); in assay [18], 8.03% (active); in assay [19], 17%.
